Assay outcomes deposited in PubChem BioAssay by National Center for Advancing Translational Sciences (NCATS).
HP1b chromo inh = HP1-beta chromodomain-methylated histone interaction inhibition | Potency, µM (highest dose often 114 µM), for the others: at the top dose activity change, negative = inhibition, actives largely listed as inhibitors | AID 540317 | P83916 | 0.56% of 390,000 active | AlphaScreen HP1-beta / biotin-H3K9me3 peptide binding; note: nearly all actives have a fitted effect of over 70% in size
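AlphaScreen: HP1-beta (50 nM) preformed 30 min with biotin-H3(1-18)K9me3 peptide (50 nM) in PBS pH 7.4, 0.01% Tween-20. Compound added for 30 min at RT, then streptavidin donor/nickel chelate acceptor beads (10 ug/mL) for 30 min.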
G9a inh = G9a (human) methyltransferase inhibition; AID 504332; G9a H3K9 monomethylation, AlphaScreen, 2 h; 8.8% of 350,000 active; Potency, µM (series often up to 102 µM), for the others: at the highest dose activity, negative = inhibition, most hits filed as inhibitors; note: % is set by controls: 0 for no effect and ±100 for the full control effect; nearly all actives have a fitted effect of over 75% in size
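G9a (20 nM) was preincubated 15 min with compound, then reacted 2 h at room temperature with 500 nM biotin-H3K9 peptide and 20 µM SAM. Monomethyl-H3K9 detected by AlphaScreen using anti-H3K9me1 antibody.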
L3MBTL1 inh = blocks human L3MBTL1. Potency, µM (highest dose often 57.1 µM), without a hit: at the top dose activity, negative = inhibition, hits mostly inhibitors. AlphaScreen L3MBTL1–H3K9me1 peptide binding. AID 485360. Q9Y468. 0.66% of 230,000 active; note: % is set by controls: 0 for no effect and ±100 for the full control effect; nearly all actives have a fitted effect of over 60% in size
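Displacement of a biotinylated histone H3(1-15) peptide monomethylated at Lys9 (75 nM) from L3MBTL1 (50 nM) was measured by AlphaScreen after a 30 min room-temperature compound incubation; cefsulodin titration served as intraplate control.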
Sfp inh = Sfp phosphopantetheinyl transferase inhibition; Q9F4F7; Biochemical Sfp PPTase activity, qHTS; Potency, µM, for inactives: largest response in the series, negative = inhibition, most hits filed as inhibitors; 3.5% of 310,000 active; AID 1490;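 note: the enzyme is Sfp with the accession as filed and its product quenches rhodamine fluorescence; 0% = enzyme reaction without inhibitor and -100% = no enzyme wells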
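Reaction rates are the 30-min fluorescence difference (ex 525, em 598 nm) in wells containing 15 nM Sfp, 5 uM rhodamine-CoA and 12.5 uM BHQ-2-YbbR at pH 7.6 with 10 mM MgCl2.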
BAZ2B inh = BAZ2B (human) inhibition; Q9UIF8; Potency, µM (series often up to 114 µM), for the others: at the highest dose activity change, negative = inhibition, actives largely listed as inhibitors; 4.4% of 360,000 active; AlphaScreen BAZ2B-H3K14Ac peptide displacement; note: % is set by controls: 0 for no effect and ±100 for the full control effect; nearly all actives have a fitted effect of over 60% in size
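In this displacement format the biotinylated H3(5-23) peptide acetylated at Lys14 serves as ligand at 50 nM, with BAZ2B at 50 nM in PBS pH 7.4 containing 0.01% Tween-20. Donor and acceptor beads are 10 ug/mL final.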
JMJD2A Tudor inh = inhibitors of human JMJD2A Tudor domain. O75164. AlphaScreen JMJD2A-Tudor / H3K4me3 peptide binding. Potency, µM (doses to about 114 µM), for the others: at the highest dose activity change, negative = inhibition, actives largely listed as inhibitors. 4.4% of 390,000 active. AID 504339; note: % is set by controls: 0 for no effect and ±100 for the full control effect; nearly all actives have a fitted effect of over 50% in size
Numbers without * were called inactive; u = inconclusive; x = not tested or not shown; [ ] = another dose, or the depositor's remark. Most compounds without a hit are left out; they make up all but 12% or so of the library. Calls come from the whole dose curve; as a rule, active = well fitted curve in the direction sought with a large enough effect; inconclusive = small, poorly fitted or top-dose-only effect, or another doubt; inactive = no such curve, though single readings can be large; an effect the other way counts as inactive or inconclusive. Potency is the fitted concentration of half-maximal effect.

SMILES	HP1b chromo inh	G9a inh	L3MBTL1 inh	Sfp inh	BAZ2B inh	JMJD2A Tudor inh
COc1ccc(Cn2c(SCc3ccc(C)cc3)nc3cc(OC)c(OC)cc3c2=N)cc1Cl	-21%	40µM*	-5%	4µM*	u	u
O=C(Nc1ccc(-n2ccc(C(F)(F)F)n2)cc1)c1cccs1	40%	7%	x	3%	-2%	4%
Cc1c(CCC(=O)NCCC(=O)O)c(=O)oc2c(C)c3oc4c(c3cc12)CCCC4	18%	-4%	x	12%	-21%	-20%
NC(CSSCC(N)C(=O)O)C(=O)O (stereo unspecified)	x	26%[59 µM]	x	7%	x	x
CCN(Cc1ccccc1)C(=O)Cn1c(=O)oc2cc(S(=O)(=O)N3CCCCCC3)ccc21	58%	6%[59 µM]	x	x	25%	-10%
O=C(Nc1ccc(N2CCN(C(=O)c3ccccc3)CC2)cc1)c1ccc2c(c1)OCCO2	28%	x	x	-9%	-21%	-9%
COc1ccc(-c2cc3c(nn2)-c2ccccc2C3=O)cc1	-8%	-5%	u	11%	-14%	22µM*
CCn1c(=O)c(C(=O)NCCN2CCCCC2)c(O)c2ccccc21	17%	56µM*	-6%	13%	u	-35%
COC(=O)/C(=C(/F)SCC(C)=O)C(F)(F)F	x	16µM*	x	-5%	-30%	x
N=C1C2=C3Sc4ccccc4N3CCCC2=NN1c1cccc(S(=O)(=O)O)c1	23%	u	2%	89µM*	u	-19%
CCCCc1c(O)nc(N2CCN(Cc3ccccc3)CC2)[nH]c1=O	10%	40µM*	3%	6%	7%	-24%
Cc1ccc(C2=NN(CCC#N)C(=O)CO2)cc1	34%	u	x	11%	1%	-13%
CCOC(=O)C1=C(O)/C(=C/c2cc(OC)c(OC)c(OC)c2)N=C1C	27%	9%[0.0925 µM]	6%	89µM*	-10%	-12%
CCC(C)[C@H](N)c1nnc(SCc2ccc(Cl)c(Cl)c2)o1 (stereo partly specified)	61%	8.9µM*	x	x	u	3%
CCOc1ccc(C(=O)NC(=S)Nc2ccc(N3CCC(C)CC3)cc2)cc1[N+](=O)[O-]	-32%	10µM*	-36%	-10%	u	u
CC1=CC(=O)C=C(C)C1=NOC(=O)/C=C\c1ccccc1	1%	-8%[59 µM]	-6%	-9%	-2%	-23%
CCN1Cc2c(/C=C/c3ccccc3)nc3ccc(OC)cc3c2N(c2cccc(Cl)c2)C1	36%	13µM*	-25%	13%	u	-26%
C=C(C)C(=O)Nc1cccc(C2=NOC3(C2)C[C@@H](C(N)=O)N(C(=O)/C=C/C=C/C)C3)c1 (stereo partly specified)	u	u	x	32µM*	2µM*	3.2µM*
C=CCn1c(O)c(C2=c3ccccc3=NC2=O)c2ccccc21	u	6.3µM*	0%	45µM*	6.3µM*	10µM*
O=C(O)Cc1ccc(NC(=O)CCN2C(=O)c3ccc([N+](=O)[O-])cc3C2=O)cc1	34%	-1%	x	2%	-15%	-5%[11.4 µM]
N#C/C(=C\c1cn(CC(=O)O)c2ccccc12)C(=O)NCc1ccccc1	32%	45µM*	-4%	3%	-19%	u
Cc1c(Cl)cccc1-n1nnc(-c2nc(-c3ccc4c(c3)OCO4)no2)c1C	26%	0%[59 µM]	x	x	-4%	-3%
O=C(CN1C(=O)c2ccccc2C1=O)Nc1nnc(C2CCCO2)s1 (stereo unspecified)	16%	45µM*	x	-13%	-15%	-7%
CN1C(C(=O)c2ccccc2)=C(N)c2ccccc2S1(=O)=O	21%	-28%	-24%	10%	-16%	-26%
CNC(=S)N(CCc1c(C)[nH]c2ccc(Cl)cc12)Cc1cccs1	x	u	-16%	15%	u	x
SMILES	HP1b chromo inh	G9a inh	L3MBTL1 inh	Sfp inh	BAZ2B inh	JMJD2A Tudor inh
c1ccc(CCCCNCC2COc3ccccc3O2)cc1 (stereo unspecified)	74%	-1%	x	-10%	3%	31%
Cc1ccc(NC(=S)NNc2ccc(C(=O)O)cc2[N+](=O)[O-])cc1C	50µM*	x	x	x	x	7.9µM*
CC(C)(C)c1ccc(C(=O)NC(=S)Nc2ccc(N3CCOCC3)cc2)cc1	8%	-13%	7%	-2%	-12%	-17%
CCc1ccc(CNC(=O)CCc2c(C)nn(-c3ccc(N4CCCC4)nn3)c2C)cc1	33%	11%[59 µM]	x	x	u	-13%
CCCOc1ccc(CSc2ncn[nH]2)cc1	u	13µM*	u	10%	1%	3.2µM*
Cc1ccc(CN(C)C(=O)c2ccc3c(c2)NC(=O)CS3)o1	-13%	u	x	32µM*	-23%	-22%[11.4 µM]
CCc1cc(C(=O)c2ccc(C)cc2)c(NC(=O)CCl)s1	19%	u	35µM*	u	-11%	-29%
O=C(COc1cccc2cccnc12)NNC(=S)Nc1ccccc1	x	18µM*	x	-2%	2%	x
COc1cc(N)c(C(=O)c2nccc3cc(OC)c(OC)cc23)cc1OC	1%	x	-4%	15%	-12%	-35%
COc1ccc(C2CC3(CC(C)(C)NC(=S)N3)Oc3cc(O)cc(C)c32)cc1 (stereo unspecified)	-4%	-12%[59 µM]	-6%	-1%	u	-35%
O=[N+]([O-])c1ccc(Nc2cccc3c2[nH]c2c(-c4ccccc4)nccc23)c([N+](=O)[O-])c1	-26%	x	x	x	x	u
CCOc1ccc(NC(=O)Nc2cc(-c3ccccc3)sc2C(=O)OC)cc1	15%	-1%[59 µM]	-5%	19%	2%	-21%
